Experimental data taken from PubChem BioAssay (NCI).
About 83,000 compounds went through this panel and 20% of them were active in at least one assay; those are over-represented in the sample as a whole.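 The test compound was applied at a single concentration to cells in 96-well plates for 48 hours, and percent growth was recorded.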 A number with no mark means an inactive call. Calls of active or inactive are those of the source. The calls were made as follows: active = growth percent below 10; inactive = the rest.

What was measured:
Assay in all cases: NCI-60 one-dose screen, 48 h (100 = growth as untreated, 0 = no growth, -100 = all killed)
Settings in all cases: 10 µM unless noted
NCI-H23 lung = test system: NCI-H23 lung
NCI-H226 lung = test system: NCI-H226 lung
NCI-H322M lung = test system: NCI-H322M lung
HOP-62 NSCLC = test system: HOP-62 NSCLC
NCI-H460 lung = test system: NCI-H460 lung
HOP-92 NSCLC = test system: HOP-92 NSCLC
NCI-H522 lung = test system: NCI-H522 lung
A549/ATCC NSCLC = test system: A549/ATCC NSCLC
786-0 renal = test system: 786-0 renal
COLO 205 colon = test system: COLO 205 colon

Compound	growth (NCI-H23 lung)	growth (NCI-H226 lung)	growth (NCI-H322M lung)	growth (HOP-62 NSCLC)	growth (NCI-H460 lung)	growth (HOP-92 NSCLC)	growth (NCI-H522 lung)	growth (A549/ATCC NSCLC)	growth (786-0 renal)	growth (COLO 205 colon)
CC(C)(C)c1cc(C=O)cc(C(C)(C)C)c1O	112%	97.8%	101%	106%	111%	79.5%	90.7%	101%	107%	100%
C=C(C)[C@@H]1CC[C@]2(C(=O)N[C@@H](Cc3ccccc3)C(=O)OC)CC[C@]3(C)[C@H](CC[C@@H]4[C@@]5(C)CCC(=O)C(C)(C)[C@@H]5CC[C@]43C)[C@@H]12	86.7%	94.6%	93.4%	94%	81.3%	57.6%	79.7%	79%	85.8%	94.5%
C=C(C)[C@@H]1CC[C@]2(C(=O)N[C@H](CO)Cc3ccccc3)CC[C@]3(C)[C@H](CC[C@@H]4[C@@]5(C)CCCNC(C)(C)[C@@H]5CC[C@]43C)[C@@H]12	-71.9% (active)	-55.7% (active)	-86% (active)	-86.2% (active)	-86.2% (active)	-88.5% (active)	-79.2% (active)	-83.1% (active)	-90.7% (active)	-83.4% (active)
C=C(C)[C@@H]1CC[C@]2(CN)CC[C@]3(C)[C@H](CC[C@@H]4[C@@]5(C)CCCNC(C)(C)[C@@H]5CC[C@]43C)[C@@H]12	10.5%	53.9%	-42.7% (active)	21.2%	-78.3% (active)	-29.4% (active)	-31% (active)	-68.4% (active)	-97.2% (active)	-71.2% (active)
COc1ccccc1/C(C)=N/NC(=O)CSc1nc2ccccc2c(=O)n1Cc1ccc(S(N)(=O)=O)cc1	96.7%	95.5%	90%	93.5%	100%	105%	82.1%	95.2%	97.3%	119%
COc1cc2oc(-c3cccc(C(=O)Nc4ccc5c(c4)OCO5)c3)cc(=O)c2c(O)c1OC	72.7%	78.5%	81%	60.4%	54.3%	73%	76%	74.9%	64.3%	94.8%
N#C/C(=C\c1c(-c2ccccc2)[nH]c2ccccc12)C(=O)c1ccc(Cl)cc1	36.9%	69%	61.8%	41.4%	18.2%	55.2%	35.3%	48.8%	44.6%	41.6%
Cc1cc(Cl)nc(N(CCNc2ccnc3cc(Cl)ccc23)Cc2ccccn2)n1	56.2%	79.5%	63.6%	72.5%	50.9%	38%	54.1%	63.3%	38.7%	57.5%
C=C1C(=O)O[C@H]2[C@H]1CC/C(CNS(=O)(=O)c1cccc3ccccc13)=C\CC[C@@]1(C)O[C@@H]21	57.9%	57.8%	91.2%	94.9%	73.8%	12.1%	-63.9% (active)	83.5%	26.1%	8.89% (active)
CNCCn1c(=O)c2cc(OC)c(OC)cc2c2ccc3cc4c(cc3c21)OCO4	-18.1% (active)	-98.8% (active)	-14.5% (active)	3.19% (active)	-18.4% (active)	-5.84% (active)	-35.2% (active)	-81.2% (active)	-51% (active)	-61.6% (active)
COc1ccc2c(c1)oc1c(C)c3c(c(C)c12)C(=O)N(CCN1CCOCC1)C3=O	101%	96.4%	90.9%	101%	101%	106%	29.8%	90.8%	102%	109%
Oc1ccc(C2c3ccccc3Oc3ccccc32)c2cccnc12	30.3%	4.5% (active)	24.3%	19.8%	2.23% (active)	43.1%	25%	12.2%	-18.4% (active)	34.8%
COc1cc(C2=NN(C(C)=O)C(c3cc(OC)c(OC)c(OC)c3)C2)ccc1O (stereo not given)	29.5%	38.5%	35.2%	32.8%	-6.58% (active)	48.5%	-33.8% (active)	21.7%	17.9%	-17.2% (active)
O=C(Cc1ccc(/C=C/C(=O)c2ncc[nH]2)cc1)Nc1ccc(Cl)cc1	28.6%	82.2%	42.8%	8.21% (active)	-35.5% (active)	76%	34.2%	33.2%	4.48% (active)	32.9%
NC(=S)N1N=C(c2ccccc2)CC1c1cn(-c2ccccc2)nc1-c1ccc(OCc2ccccc2)cc1 (stereo not given)	104%	98.4%	94.9%	101%	106%	80%	83.5%	91.7%	98.4%	115%
COc1cc2oc(-c3cccc(C(=O)Nc4ccc(Cl)cc4)c3)cc(=O)c2c(O)c1OC	72.6%	66.4%	58.4%	0.268% (active)	20.5%	10.5%	60.4%	47.5%	38.7%	74%
O=C(NCCNc1nccc(-c2c(-c3cccc(F)c3)nc3sccn23)n1)c1ccc(Cl)cc1	73.5%	51.2%	66.3%	91.9%	35.8%	87.1%	68.4%	34.8%	54.6%	29.8%
O=C(/C(=C/c1ccc([N+](=O)[O-])cc1)SCc1ccc(F)cc1)c1ccc(F)cc1	74.8%	86.9%	85.9%	93.6%	90.7%	90.2%	52.2%	91.4%	78.7%	94.7%
O=C1OC(Cc2ccccc2)C1c1ccccc1 (stereo not given)	106%	102%	110%	104%	107%	104%	89.7%	95.9%	102%	109%
C#Cc1cccc(NC(=O)c2cccc(NC(=O)CCl)c2)c1	-77.6% [8.25 µM] (active)	-32% [8.25 µM] (active)	58.8% [8.25 µM]	-24.9% [8.25 µM] (active)	-60.8% [8.25 µM] (active)	-65.3% [8.25 µM] (active)	-65.8% [8.25 µM] (active)	1.7% [8.25 µM] (active)	-71.8% [8.25 µM] (active)	-53% [8.25 µM] (active)
Cc1cc2c(C(=O)NCC#N)cccc2n1-c1nc2c(c(NCc3ccccc3)n1)CCCC2	-41.8% (active)	-69.3% (active)	-19.5% (active)	-16.9% (active)	-35.7% (active)	-63.4% (active)	-24.9% (active)	-38.9% (active)	-56.8% (active)	-51% (active)
CCCOC(=O)N[C@H]1CCc2c(Cl)c(OC)c(OC)c(OC)c2-c2ccc(SC)c(=O)cc21	26.8%	6.58% (active)	31.8%	40.5%	1.99% (active)	-2.58% (active)	12.3%	22.8%	4.31% (active)	0.25% (active)
COC1=CC(=O)c2ccccc2C1=O	48.9%	104%	94.9%	44.9%	106%	127%	77.8%	97.4%	105%	117%
CN1CCN(C(=O)[C@]23CCC(C)(C)C[C@H]2C2=CC[C@@H]4[C@@]5(C)C/C(=C/c6cccnc6)C(=O)C(C)(C)[C@@H]5CC[C@@]4(C)[C@]2(C)CC3)CC1	72.8%	79.7%	96.3%	85.2%	31.9%	40.7%	49.4%	47%	73.7%	42.9%
CN1C(N2CCN(S(=O)(=O)c3ccccc3)CC2)=NS(=O)(=O)c2ccccc21	98.2%	112%	82.6%	89%	103%	86.8%	80.2%	69.7%	99.5%	109%
O=[N+]([O-])c1ccc(N=Nc2cc(S(=O)(=O)O)c3cccc(S(=O)(=O)O)c3c2O)cc1	103%	105%	80.7%	107%	116%	87.8%	110%	114%	114%	127%
